Holding throughout (test): NCI-60 one-dose screen, 48 h (100 = growth as untreated, 0 = no growth, -100 = all killed)
Details in all cases: 10 µM

The test system of assay [1] is HT29 colon.
In assay [2] the test system is SNB-19 CNS.
In assay [3] the test system is U251 CNS.
The subject of assay [4] is PC-3 prostate.
For assay [5], the system named is SK-MEL-5 melanoma.
In assay [6] the test system is UACC-62 melanoma.
Assay [7] deals with LOX IMVI melanoma.
Assay [8] deals with SK-MEL-2 melanoma.
Assay [9] has as its system EKVX NSCLC.
In assay [10] the test system is SN12C renal.
Assay [11] deals with UO-31 renal.
Assay [12] concerns TK-10 renal.
Assay [13] concerns ACHN renal.
For assay [14], the system named is CAKI-1 renal.
Assay [15] concerns A498 renal.
The test system of assay [16] is CCRF-CEM leukemia.
Assay [17] deals with MOLT-4 leukemia.
Assay [18] relates to SR leukemia.
In assay [19] the test system is SK-MEL-28 melanoma.

The structures appear in SMILES notation. The panel holds about 83,000 compounds, 20% with a hit somewhere; the sample as a whole holds those more often.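 48-hour exposure, single concentration, 96-well plates; percent growth endpoint where 0 means no net growth. Active: below 10.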 A number with no mark means an inactive call. Activity calls are given as the source filed them.

In the case of `N#Cc1c(C#N)c(SSc2c(C#N)c(C#N)c(N)n2-c2ccccc2)n(-c2ccccc2)c1N`, the growth was 101% in assay [1]; 103% in [2]; 114% in assay [3]; 49% in assay [4]; 96.7% in [5]; 94.8% in assay [6]. For the same compound, the growth in [7] was 96.4%; in assay [8], 98.5%; in assay [9], 107%; in [10], 99.3%; in assay [11] it was 81.2%; in [12] it was 107%. Also, the growth in assay [13] was 101%; in [14] it was 118%; in assay [15], 92.1%; in [16], 126%; in [17], 106%; in [18], 106%.

`COC(=O)c1c(-c2ccccc2)csc1NC(=O)c1c(-c2ccccc2)noc1C`: the growth in assay [1] was 7.12% (active); in assay [2], 43.9%; in assay [3], 13.3%; in assay [4], 32.5%; in assay [5] it was 32%; in [6], 48.3%. In addition, the growth in [7] was -50% (active); in [19] it was 47.9%; in [8], 61.2%; in assay [9] it was 58.7%; in assay [10], 44.8%; in assay [11], 26%. For the same compound, the growth in [12] was 55.9%; in assay [13], 31.5%; in [14] it was 6.32% (active); in [15] it was 67.8%; in assay [16], 35%; in [17] it was 15.9%. Also, the growth in [18] was -17.2% (active).

Consider `C#Cc1ccc(-n2c(/C=C/c3ccc4ccccc4n3)nc3ncccc3c2=O)cc1`, for which the growth is -61.4% (active) in [1]; -0.995% (active) in [2]; -57.6% (active) in assay [3]; -28.6% (active) in assay [4]; -98.2% (active) in assay [5]; -65.3% (active) in [6]. The growth is -50.8% (active) in [7]; -52.8% (active) in [19]; -67% (active) in assay [8]; -15% (active) in assay [10]; -91.7% (active) in assay [11]; -44.4% (active) in assay [12]. For the same compound, the growth in assay [13] was 2.7% (active); in assay [14] it was -20.5% (active); in assay [15], -69.1% (active); in assay [16], -15.1% (active); in assay [17] it was -7.6% (active); in assay [18] it was -17.9% (active).

Regarding `CCOC(=O)N1C/C(=C/c2ccc(OC)cc2)C(=O)/C(=C/c2ccc(OC)cc2)C1`, the growth in [1] was -58.4% (active); in assay [2], 78%; in assay [3], 12%; in assay [4], 46.5%; in [5] it was 21.6%; in assay [6], 44.6%. In addition, the growth is -72.2% (active) in assay [7]; 58.6% in [19]; 75.1% in assay [8]; 50.2% in assay [10]; 17.1% in assay [11]; 59.5% in assay [12]. Further, the growth was 39.3% in assay [13]; 41.9% in [14]; -0.589% (active) in assay [15]; 6.4% (active) in [16]; 27.3% in assay [17]; -16.7% (active) in assay [18].

As for `COc1ccc(-c2nc3ncccn3c2-c2nnc(-c3ccc(F)cc3)o2)cc1`, the growth in assay [1] was 107%; in assay [2], 96.9%; in assay [3], 106%; in [4], 92.8%; in assay [5], 91.8%; in assay [6], 91.1%. Besides, the growth in [7] is 87.7%; in assay [19] it was 99.5%; in [8] it was 111%; in [9], 96%; in assay [10], 91%; in assay [11], 79.2%. Also, the growth in assay [12] was 113%; in [13], 97.6%; in [14], 100%; in [15], 81%; in [16], 94.4%; in [17], 97.1%. The growth in assay [18] was 108%.

On to `COc1cc(C)ccc1C(=O)c1ccc(C)cc1OC`, for which the growth in assay [1] was 2.74% (active); in assay [2] it was 43.4%; in assay [3], 18.3%; in [4], 17.6%; in [5], 25.9%; in [6], 42.3%. The growth in [7] was 31.5%; in [19], 58.5%; in assay [8] it was 17.2%; in assay [9] it was 31.2%; in assay [10], 43.2%; in assay [11], 31.4%. Moreover, the growth in assay [12] was 38.3%; in assay [13] it was 60.8%; in [14] it was 23.4%; in assay [15], -4.5% (active); in [16], 14.4%; in [17] it was 32.3%. Moreover, the growth in [18] was -10.2% (active).

As for `COc1ccccc1CNCCN1C(=O)c2ccc3c4c(ccc(c24)C1=O)C(=O)N(CCNCc1ccccc1OC)C3=O`, the growth in [1] was -36.1% (active); in assay [2] it was -91.4% (active); in assay [3] it was -81.4% (active); in assay [4] it was -75.4% (active); in assay [5], -100% (active); in assay [6] it was -93.3% (active). Besides, the growth was -82.3% (active) in assay [7]; -74.6% (active) in assay [8]; -78.1% (active) in assay [9]; -91% (active) in assay [10]; -92.4% (active) in assay [11]; -30.8% (active) in [12]. The growth was -59.6% (active) in assay [13], -50.3% (active) in assay [16], -41.9% (active) in assay [17] and -47.1% (active) in assay [18].

For `CCOC(=O)c1ccoc1`, the growth in [1] is 95.1%; in assay [2], 97.7%; in [3], 101%; in assay [4] it was 99.7%; in assay [5], 99.6%; in assay [6] it was 101%. Further, the growth is 99.6% in assay [7]; 106% in assay [19]; 103% in assay [10]; 95.4% in assay [11]; 109% in assay [12]; 96.5% in [13]. The growth in assay [14] is 98.1%; in assay [15] it was 73.7%; in assay [16] it was 100%; in [17] it was 90.1%; in [18], 86.4%.

For the origin of these results see PubChem BioAssay (NCI).
